# Records with an inconclusive call do not appear. Where a call stands in place of a potency, no number is given. A number with no mark means an inactive call. Calls of active or inactive are those of the source. Calls follow the shape of the dose curve; as a rule, active = well fitted curve in the direction sought with a large enough effect; inconclusive = small, poorly fitted or top-dose-only effect, or another doubt; inactive = no such curve, though single readings can be large; an effect the other way counts as inactive or inconclusive.
# What was measured:
# Hek293T = assay: Primary qHTS to identify gynecologic anti-cancer compounds using libraries of approved drugs and bioactive compounds (AID 1345084); conditions: Gynecologic cancer cell panel viability, ATPlite luminescence, 48 h, control line for the selectivity index; series mostly up to 57.5 µM; also: nearly all actives have a fitted effect of over 55% in size
# In short: (§1)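 ATP-based viability (ATPlite), 1,000 cells/well, 16 h pre-incubation, 48 h compound at 37 C, 5% CO2, 15 min RT before read.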
# JEG-3 = assay: as above; conditions: Gynecologic cancer cell panel viability, ATPlite luminescence, 48 h; series mostly up to 57.5 µM
# In short: as §1
# OV90 = assay: as above; conditions: Gynecologic cancer cell panel viability, ATPlite luminescence, 48 h; series mostly up to 57.5 µM
# In short: as §1
# SKOV3 = assay: as above; conditions: Gynecologic cancer cell panel viability, ATPlite luminescence, 48 h; series mostly up to 57.5 µM
# In short: as §1
# Tov-21-G = assay: as above; conditions: Gynecologic cancer cell panel viability, ATPlite luminescence, 48 h; series mostly up to 57.5 µM
# In short: as §1
# Tov112D = assay: as above; conditions: Gynecologic cancer cell panel viability, ATPlite luminescence, 48 h; series mostly up to 57.5 µM
# In short: as §1
# [1] = Drug repurposing screens with cells derived from glioblastoma tumor samples (AID 1345199); conditions: GBM patient neurospheres viability, ATP luminescence, 48 h; also: nearly all actives have a fitted effect of over 40% in size
# In short: (§2)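 Primary testing used CD133+ neurospheres from four GBM patients, seven concentrations, 48 h exposure and ATP-based viability; confirmation added three slower-growing patient lines.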
# astro = assay: as above; conditions: viability, ATP luminescence, 48 h; series mostly up to 45.9 µM
# In short: as §2
# PA-1 = assay: Primary qHTS to identify gynecologic anti-cancer compounds using libraries of approved drugs and bioactive compounds (AID 1345084); conditions: Gynecologic cancer cell panel viability, ATPlite luminescence, 48 h; series mostly up to 57.5 µM; also: nearly all actives have a fitted effect of over 55% in size
# In short: as §1
# [2] = at 20 µM (top of the series), tumour line C
# [3] = at 21.2 µM (top of the series), tumour line B
# [4] = at 21.2 µM (top of the series), tumour line D
# [5] = at 45.9 µM (top of the series), tumour line B
# [6] = at 45.9 µM (top of the series), tumour line D
# [7] = at 46.1 µM (top of the series), tumour line C
# [8] = at 46 µM (top of the series), tumour line A
# Potency is read from the fitted curve at half-maximal effect.
SMILES,Potency (Hek293T),Potency (JEG-3),Potency (OV90),Potency (SKOV3),Potency (Tov-21-G),Potency (Tov112D),"activity, negative = cell killing [1, 2] [%]","activity, negative = cell killing [1, 3] [%]","activity, negative = cell killing [1, 4] [%]","activity, negative = cell killing ([1]; at 21.3 µM (top of the series), tumour line A) [%]",Potency (astro),Potency (PA-1),"activity, negative = cell killing [1, 5] [%]","activity, negative = cell killing [1, 6] [%]","activity, negative = cell killing [1, 7] [%]","activity, negative = cell killing [1, 8] [%]",Potency ([1]; tumour line A)
CC(O)Cn1cnc2c1c(=O)n(C)c(=O)n2C (stereo not given),inactive,inactive,inactive,inactive,inactive,inactive,7.77,-9.45,-12.1,-14.4,inactive,,,,,,
O=[N+]([O-])c1ccc(/C=N\O)o1,inactive,inactive,,inactive,inactive,inactive,,,,,,inactive,-7.45,-31.7,1.04,,
CCN(CC)CCOC(=O)C1(c2ccccc2)CCCC1,inactive,inactive,,inactive,inactive,inactive,,,,,inactive,inactive,-21.1,-19.5,-29.4,,
O=S(=O)(O)c1ccc(O)cc1,inactive,inactive,,inactive,inactive,inactive,,,,,inactive,inactive,-17.6,-11,-1.85,,
Oc1ccccc1C=NCc1ccccc1,inactive,inactive,,inactive,inactive,inactive,,,,,inactive,,-13.2,-14.3,-2.77,,
C[C@@]12C(=O)OC(=O)[C@]1(C)C1CCC2O1,10 µM (active),11.2 µM (active),3.16 µM (active),8.91 µM (active),8.91 µM (active),14.1 µM (active),,,,,0.631 µM (active),,,,,,
CC(C)(Cc1c[nH]c2ccccc12)NCC(O)COc1ccccc1C#N (stereo not given),inactive,inactive,,,inactive,inactive,,,,,,inactive,,,,,
CC(CNC1CCCCC1)OC(=O)c1ccccc1 (stereo not given),inactive,inactive,,inactive,inactive,inactive,10.5,-8.26,-19.5,,inactive,inactive,,,,,
CC(=O)OC[C@H]1O[C@@H](n2ncc(=O)[nH]c2=O)[C@H](OC(C)=O)[C@@H]1OC(C)=O,inactive,inactive,inactive,inactive,,inactive,,,,,,,,-20.8,,-30.4,
Nc1nc(N)c(-c2ccccc2)s1,inactive,inactive,inactive,inactive,inactive,inactive,,,,,inactive,,-11,8.98,-25.4,-29.6,
O=C(NCCc1c[nH]c2ccccc12)c1cccnc1,inactive,inactive,,inactive,inactive,inactive,,,,,inactive,inactive,-17.4,,,,
CCN(CC)CCOc1ccccc1C(=O)CCc1ccccc1,inactive,inactive,,inactive,inactive,inactive,,,,,,inactive,,,,,
CCOc1ccccc1OCCN[C@H](C)Cc1ccc(OC)c(S(N)(=O)=O)c1,inactive,inactive,,inactive,inactive,inactive,,,,,inactive,inactive,-15.7,-16.9,-16.6,,35.5 µM (active)
CCN(CC)CCNC(=O)c1cc(Br)c(N)cc1OC,inactive,inactive,,inactive,inactive,inactive,,,,,inactive,inactive,-11.2,-11.8,-28.9,,7.94 µM (active)
Cc1ccc(-c2ncc(Cl)cc2-c2ccc(S(C)(=O)=O)cc2)cn1,inactive,inactive,inactive,inactive,inactive,inactive,,,,,inactive,,-0.088,-1.02,-0.632,,
CN1CCC(OC(c2ccccc2)c2ccccc2)CC1,inactive,inactive,,inactive,inactive,inactive,1.79,-9.68,,,inactive,inactive,,,,,7.08 µM (active)
